Hit rate of the full screen: of about 340,000 compounds, about 6,900 (2%) were called active. The sample holds actives, similar compounds and a random draw of the others, so the mix is not that of the screen. No stated cut-off is given here; in the data, active means inhibition above about 30%; inactive means below that, where a call was filed.

The target of this assay is D(2) dopamine receptor (Homo sapiens) (UniProt P14416). As to the kind of experiment: HTS Assay for Allosteric Antagonists of the Human D2 Dopamine Receptor: Primary Screen for Antagonists. Further: 0% is about no effect. Conditions: HEK293 TREx D2 cells, calcium flux, dopamine EC80; at 10 µM; active compounds read high. An outline of the steps: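 Inhibition of EC80 dopamine-driven calcium flux, recorded kinetically, defines activity here; cells are a tetracycline-induced HEK293 T-REx line expressing force-coupled D2.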
Chain of D(2) dopamine receptor (Homo sapiens) (P14416 whole entry, looked up): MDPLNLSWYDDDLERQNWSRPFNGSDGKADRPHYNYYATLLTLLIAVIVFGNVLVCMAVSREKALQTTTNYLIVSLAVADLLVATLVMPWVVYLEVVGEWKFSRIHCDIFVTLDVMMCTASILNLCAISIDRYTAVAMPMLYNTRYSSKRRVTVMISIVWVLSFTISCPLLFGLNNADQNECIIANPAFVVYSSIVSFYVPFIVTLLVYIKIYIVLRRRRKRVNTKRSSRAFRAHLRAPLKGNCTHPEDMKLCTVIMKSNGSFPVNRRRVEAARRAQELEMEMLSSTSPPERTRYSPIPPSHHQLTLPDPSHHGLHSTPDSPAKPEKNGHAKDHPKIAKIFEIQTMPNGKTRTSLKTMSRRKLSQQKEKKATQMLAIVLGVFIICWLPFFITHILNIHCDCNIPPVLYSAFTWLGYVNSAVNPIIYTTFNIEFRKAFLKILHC
What is called inhibition is the change of the read-out against control, counted positive when it falls. For `Cc1c(/C=N\NC(=O)c2cc3ccccc3o2)c2ccccc2n1C`, the inhibition is 33.1% (active).

On to `CC(C)=C(NC(=O)c1ccccc1)C(=O)N/N=C(\C)c1ccccc1O`, for which the inhibition is 62.7% (active).

`CC(C)(CNC(=O)CNC(=O)C1CCCCC1)N1CCOCC1`: the inhibition was -45.4% (inactive).

For the compound `CCn1c(SCC(=O)NCC2CCCO2)nc2ccccc21` (stereo not drawn), the inhibition was -20.8% (inactive).

Turning to `COc1ccc(NS(=O)(=O)c2cc(NC(=O)COc3ccccc3F)ccc2OC)cc1`, the inhibition is -11% (inactive).

Consider `COc1cc(C(C)=O)ccc1OC(C)C(=O)Nc1ccc(S(=O)(=O)N2CCCC2)cc1` (stereo not drawn), for which the inhibition is -10.1% (inactive).

For the compound `COc1ccc(N2CCN(C(=O)CCNC(=O)c3ccc(Br)cc3)CC2)cc1`, the inhibition is -5.34% (inactive).

On to `O=C1C=C(c2cccc(Cl)c2O)C[C@@H](c2ccc(F)cc2)C1`, for which the inhibition was 6% (inactive).

On to `CS(=O)(=O)c1ccc2nc(NC(=O)C3C4C=CC(C4)C3C(=O)O)sc2c1` (stereo not drawn), for which the inhibition is -4.77% (inactive).

`CC(=O)c1sc(N)nc1C`: the inhibition is 9.17% (inactive).

As for `COc1ccc(N2CCN(Cc3ccc(Br)s3)CC2)cc1`, the inhibition was -12.7% (inactive).

For the compound `O=C(CSCc1ccc(Cl)cc1)N1CCN(Cc2ccc3c(c2)OCO3)CC1`, the inhibition was 15.1% (inactive).

With `COc1ccc(C2C(C#N)=C(N)Oc3n[nH]c(C)c32)cc1CN1CCN(c2ccc(F)cc2)CC1` (stereo not drawn), the inhibition is 53.9% (active).

With `CCOC(=O)CSc1nnc(-c2ccco2)n1C`, the inhibition was 25.3% (inactive).

Consider `CCN1CCN(CCCCOc2ccccc2F)CC1`, for which the inhibition is 3.79% (inactive).

`COc1ccc(S(=O)(=O)N2CCOCC2)cc1NC(=O)c1ccc(OCC(C)C)c(OC)c1`: the inhibition is -9.24% (inactive).

In the case of `O=C(CN1CCN(S(=O)(=O)c2cccc(Cl)c2)CC1)N1CCCCC1`, the inhibition was 14% (inactive).

Take `S=C(Nc1cccc(Cl)c1)Nc1ccc2cn[nH]c2c1`: the inhibition is -2.72% (inactive).

`COc1ccc(/C=C(\NC(=O)c2ccc(OC)c(OC)c2)C(=O)NCCc2c[nH]c3ccccc23)cc1`: the inhibition was -6.61% (inactive).

Turning to `COc1ccccc1-c1oc2ccccc2c1C#CCCCCO`, the inhibition is 13.9% (inactive).

For the compound `O=C(COC(=O)c1ccccc1Cl)NC1CCCCCCC1`, the inhibition was 40.2% (active).

As for `CCOC(=O)c1cc(-c2ccccc2C)n(Cc2cc(C)no2)n1`, the inhibition is 9.49% (inactive).

Consider `O=C(NC1CCCCC1)c1ccc(-c2ccc(Cl)cc2)o1`, for which the inhibition is 17.9% (inactive).

With `CC(=O)N1CCc2c(sc(NC(=O)CCS(=O)(=O)c3ccc(C)cc3)c2C(N)=O)C1`, the inhibition was -1.82% (inactive).

Turning to `COc1ccc(CN2CCC(c3nc4ccc(Cl)cc4[nH]3)CC2)cc1`, the inhibition was 59.7% (active).

`O=C(NCc1ccccc1CN1CCCC1)C1CCN(S(=O)(=O)c2ccc(Cl)cc2)CC1`: the inhibition was 9.19% (inactive).

In the case of `CCCCOCCCNC(=O)c1ccccc1OCC`, the inhibition is -16% (inactive).

Take `CC(C)(c1ccccc1)c1ccc(OCCN2CCCC2)cc1`: the inhibition was 0.0464% (inactive).

With `Cc1cccc(-n2c(C)cc(/C=N\NC(=O)c3cccs3)c2C)c1`, the inhibition is 2.76% (inactive).

For the compound `O=[N+]([O-])c1ccc(S(=O)(=O)Nc2cccc(-c3ccc(N4CCCC4)nn3)c2)cc1`, the inhibition is -6.06% (inactive).

On to `COc1ccccc1CNS(=O)(=O)c1cc(C(=O)NCc2ccccn2)c(Cl)cc1Cl`, for which the inhibition was -2.76% (inactive).

`O=S(=O)(Nc1ccc2nc(N3CCOCC3)sc2c1)c1ccccc1`: the inhibition was -2.59% (inactive).

On to `COc1cc(CC(=O)N/N=C/c2ccccc2)c([N+](=O)[O-])cc1OC`, for which the inhibition is 77% (active).

In the case of `NS(=O)(=O)c1ccc(NC(=O)COC(=O)c2cc3ccccc3oc2=O)cc1`, the inhibition was -18.7% (inactive).

With `Cn1c(=O)[nH]c(=O)c2c1nc(CN1CCN(c3ccccc3F)CC1)n2CCc1ccccc1`, the inhibition is 46.1% (active).

Turning to `CCCC(C)NC(=O)C1CCN(C(=O)C2CC(=O)N(c3ccc(C)cc3)C2)CC1` (stereo not drawn), the inhibition is 33% (active).

Regarding `O=C(COc1ccc(Br)cc1F)NC1CCN(Cc2ccccc2)CC1`, the inhibition is 52.9% (active).

`CC(=O)Nc1ccc(-c2csc(NC(=O)Nc3ccccc3)n2)cc1`: the inhibition was 0.929% (inactive).

Take `CCOc1ccc(NC(=O)CN(C)C(=O)c2cccc(S(=O)(=O)N3CCCC3)c2)cc1OCC`: the inhibition was -1.88% (inactive).

On to `CC(=O)c1ccc(S(=O)(=O)NCCC(=O)N2CCN(c3ccccn3)CC2)cc1`, for which the inhibition is -35% (inactive).

`CCCS(=O)(=O)N1CCCC(C(=O)N2CCN(c3ccccc3)CC2)C1` (stereo not drawn): the inhibition is 6.48% (inactive).

Regarding `Cc1ccc(NC(=O)CCCNC(=O)c2ccc(Cl)cc2)cc1S(=O)(=O)N1CCCCC1`, the inhibition is 2.49% (inactive).

Turning to `COc1ccc(N2CC(NS(=O)(=O)c3ccc4ccccc4c3)CC2=O)cc1` (stereo not drawn), the inhibition is 17.1% (inactive).

For the compound `COc1cccc(NC(=O)CN(C)C(=O)c2cc(C3CC3)nn2-c2ccccc2)c1`, the inhibition is -0.486% (inactive).

Turning to `CCN(CC)S(=O)(=O)c1ccc(N2CCOCC2)c(NC(=O)c2ccc(=O)n(C)n2)c1`, the inhibition was -40.6% (inactive).

On to `CC1(C)NC(=O)N(CC(=O)N2CCN(S(=O)(=O)c3ccccc3F)CC2)C1=O`, for which the inhibition is -6.83% (inactive).

As to `N#Cc1cccc(NC(=O)COC(=O)c2ccccc2C(=O)c2ccc(Cl)c([N+](=O)[O-])c2)c1`, the inhibition was 7.92% (inactive).

In the case of `CCOC(=O)C1CCN(C(=O)Cn2nc(C)c3c(C)n(-c4ccccc4)nc3c2=O)CC1`, the inhibition is 2.33% (inactive).

For `COc1cc(CNCc2cccs2)cc(Br)c1OC`, the inhibition is -4.22% (inactive).

In the case of `O=C(CN1C(=O)NC2(CCCCC2)C1=O)N1CCN(C(=O)c2cccs2)CC1`, the inhibition was -4.48% (inactive).

As for `Cc1cc(C(=O)COc2ccccc2Cl)c(C)n1C1CC1`, the inhibition is -29.6% (inactive).

With `CC1CCCN(CC(O)COCc2ccccc2)C1` (stereo not drawn), the inhibition was 10.7% (inactive).

As to `COc1ccccc1-c1nn(Cc2ccccc2)cc1C(=O)N1CCN(c2ncccn2)CC1`, the inhibition is -14.3% (inactive).

For `Cc1ccc(C)c(OCCC(=O)OCC(=O)c2ccc3c(c2)NC(=O)CO3)c1`, the inhibition was -0.691% (inactive).

On to `CC(NC(=O)c1ccccc1SCC(=O)N1CCCC1)c1ccccc1` (stereo not drawn), for which the inhibition is 5.13% (inactive).

As to `NS(=O)(=O)c1ccc(CCNC(=O)COC(=O)COc2cccc(C(F)(F)F)c2)cc1`, the inhibition is -7.34% (inactive).

As to `CC(C)NC(=O)NC(=O)CSc1nnc(-c2ccccc2F)n1N`, the inhibition is 26% (inactive).

As for `CC1CCC(CN2CCN=C2N(C)C)CC1` (stereo not drawn), the inhibition was 11.2% (inactive).

On to `CCOc1ccc(S(=O)(=O)Nc2cccc(C(=O)NCC3(N4CCCCC4)CCCCC3)c2)cc1`, for which the inhibition is -9.84% (inactive).

Regarding `COc1cc(OC)cc(-c2c(-c3cccs3)c3cc(-c4ccc(OC)cc4F)ccc3n2C)c1`, the inhibition was -3.09% (inactive).

As for `CC1CCN(C(=O)COC(=O)c2cc(=O)[nH]c3ccccc23)CC1`, the inhibition is -0.452% (inactive).

Turning to `O=[N+]([O-])c1ccccc1Nc1ccc(O)cc1`, the inhibition is 48.5% (active).

For the compound `CC(=O)Nc1cccc(C(=O)OCC(=O)c2ccc3c(c2)OCO3)c1`, the inhibition is 13.5% (inactive).

`CCOC(=O)C1CCCN(CCSc2ccc(C)cc2)C1` (stereo not drawn): the inhibition is 43.5% (active).

`Cn1c(SCC(=O)c2cccs2)nnc1-c1ccco1`: the inhibition was -10.8% (inactive).

On to `O=C(CCCn1c(=O)[nH]c2cc(Cl)ccc2c1=O)NCCN1CCN(c2ccccc2)CC1`, for which the inhibition was 81.3% (active).

As to `Cc1ccnc(NC(=O)C(C)N2C(=O)c3ccccc3C2=O)c1` (stereo not drawn), the inhibition is -8.26% (inactive).

For `CC(Sc1ncnc2c1cnn2-c1ccccc1)C(=O)Nc1ccc(N2CCOCC2)cc1` (stereo not drawn), the inhibition was 8.83% (inactive).

Regarding `O=C(O[C@H]1[C@H](Cc2ccccc2)NS(=O)(=O)[C@H]2C[C@@H]3C=C[C@]12O3)c1ccc([N+](=O)[O-])cc1`, the inhibition is 19.3% (inactive).

For the compound `Cc1ccccc1C(OCCN(C)C)C1CCCCC1` (stereo not drawn), the inhibition is 86.8% (active).

In the case of `N#CCc1ccc(OC(=O)c2cccnc2)cc1`, the inhibition is 0.882% (inactive).

On to `CCOC(=O)N1CCN(C(=O)C2CCN(S(=O)(=O)c3cc(Cl)ccc3OCC)CC2)CC1`, for which the inhibition is -9.59% (inactive).

With `O=C(Nc1ccc(N2CCOCC2)c(Cl)c1)c1ccc(S(=O)(=O)N2CCOCC2)cc1`, the inhibition is 34.4% (active).

On to `Cc1ccc2oc(=O)c3cnn(CC(=O)N4CCN(c5ccccn5)CC4)c3c2c1`, for which the inhibition was -21.9% (inactive).

Consider `Cc1cccc(Nc2nnc(SCC(=O)c3c(N)n(C4CC4)c(=O)[nH]c3=O)s2)c1C`, for which the inhibition was -24.6% (inactive).

`O=C1c2oc3ccccc3c(=O)c2C(c2cccc(O)c2)N1c1ccccn1` (stereo not drawn): the inhibition was 30.8% (active).

Regarding `Cc1nnc(SCC(N)=O)n1CC1CCCO1` (stereo not drawn), the inhibition is 32.8% (active).

`COC(=O)c1cccc(NC(=O)CN2CCC(NC(=O)c3cc(OC)c(OC)c(OC)c3)CC2)c1`: the inhibition is -8.24% (inactive).

As to `O=C(COC(=O)/C=C/c1ccc(OC(F)F)cc1)NC1CCCCC1`, the inhibition is -18.9% (inactive).

On to `COC(=O)c1ccc(NS(=O)(=O)c2cc3c4c(c2)C(C)C(=O)N4CCC3)cc1` (stereo not drawn), for which the inhibition was 4.01% (inactive).

`CCOc1ccc(NS(=O)(=O)c2ccc(Cl)c(C(=O)N(C)Cc3cccnc3)c2)cc1`: the inhibition is 10.8% (inactive).

Regarding `CCN(Cc1ccccc1)C(=O)Cc1ccc(OC)c(S(=O)(=O)N2CCOCC2)c1`, the inhibition was -8.71% (inactive).

For the compound `CCOCCn1[nH]c2ccccc2c1=O`, the inhibition is 9.72% (inactive).

Consider `O=S(=O)(Nc1cccc(-n2cnnn2)c1)c1cnc(Cl)c(Cl)c1`, for which the inhibition was 34.6% (active).

Turning to `Cc1cc(C(=O)OCC(=O)Nc2ccccc2Cl)c(C)o1`, the inhibition is 3.84% (inactive).

As to `Cc1ccccc1NC(=O)COc1cccc2c1CCNC2=O`, the inhibition was -0.505% (inactive).

Regarding `O=C(NC1CCCCCC1)C1CCN(C(=O)c2ccc(Cl)cc2)CC1`, the inhibition is -21.8% (inactive).

Regarding `CSCCC(NC(=O)COc1ccccc1)C(=O)N(C)CC(=O)Nc1ccc(C)cc1` (stereo not drawn), the inhibition is -24.9% (inactive).

Turning to `O=[N+]([O-])c1cc(S(=O)(=O)NCCc2ccccn2)ccc1Cl`, the inhibition is 9.65% (inactive).

For the compound `Cc1ccc(-n2nc(C)c(/C=N/NC(=O)c3cccs3)c2Cl)cc1`, the inhibition is 32.5% (active).

For `CC(CCc1ccccc1)NC(=O)c1ccc(Br)o1` (stereo not drawn), the inhibition was -19.1% (inactive).

On to `CCOC(=O)COc1cc(O)c2c(=O)cc(-c3ccccc3)oc2c1`, for which the inhibition was 3.55% (inactive).

In the case of `CC(Sc1nnc(-c2cccs2)n1C1CC1)C(=O)NCC1CCCO1` (stereo not drawn), the inhibition is 13.5% (inactive).

Values taken from PubChem BioAssay AID485344 (National Center for Advancing Translational Sciences (NCATS), 2010).
